# Reference: publication PMC7862700, “An all-to-all approach to the identification of sequence-specific readers for epigenetic DNA modifications on cytosine”
# Columns and labels:
# Assay in all cases: DAPPL (digital affinity profiling via proximity ligation, sequencing); 10 mM Tris-HCl pH 7.5, 50 mM NaCl, 1 mM DTT, 4% glycerol, room temperature, 30 min; GST-TFs on glutathione beads, 16-mer random dsDNA library, 0.1% formaldehyde crosslink after washing; high values mean tight binding
# [1] = target: T1, FEV (Homo sapiens, UniProt Q99581 1-238); settings: protein: recombinant; tags: N-terminal GST; dsDNA, one strand shown
# T1 sequence: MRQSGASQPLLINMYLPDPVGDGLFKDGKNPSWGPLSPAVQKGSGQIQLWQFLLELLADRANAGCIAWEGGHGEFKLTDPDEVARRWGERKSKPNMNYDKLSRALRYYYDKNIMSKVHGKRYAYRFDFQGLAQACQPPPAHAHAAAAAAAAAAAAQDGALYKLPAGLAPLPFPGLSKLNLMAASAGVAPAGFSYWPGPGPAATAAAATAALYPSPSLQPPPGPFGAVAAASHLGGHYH
# In short: (§1)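 GST fusions of human transcription factors were expressed in yeast and captured with glutathione beads. Once given DNA barcodes and pooled alongside a tag-only sample, they were incubated for 30 min at room temperature with 200 nmole of a random double-stranded 16-mer DNA library in Tris/NaCl/DTT/glycerol buffer, then washed, crosslinked (0.1% formaldehyde), proximity-ligated, PCR-amplified and sequenced on an Illumina NextSeq500. The binding signal of each hexamer is its read frequency for a factor divided by its frequency for the tag-only sample.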
# [2] = target: ETV5 (Homo sapiens, UniProt P41161 1-510); settings: protein: recombinant; tags: N-terminal GST; dsDNA, one strand shown
# In short: as §1
# [3] = target: HSF1 (Homo sapiens, UniProt Q00613 1-529); settings: protein: recombinant; tags: N-terminal GST; chain copies: 3; dsDNA, one strand shown
# In short: as §1
# [4] = target: T2, SPIC (Homo sapiens, UniProt Q8N5J4 1-248); settings: protein: recombinant; tags: N-terminal GST; dsDNA, one strand shown
# T2 sequence: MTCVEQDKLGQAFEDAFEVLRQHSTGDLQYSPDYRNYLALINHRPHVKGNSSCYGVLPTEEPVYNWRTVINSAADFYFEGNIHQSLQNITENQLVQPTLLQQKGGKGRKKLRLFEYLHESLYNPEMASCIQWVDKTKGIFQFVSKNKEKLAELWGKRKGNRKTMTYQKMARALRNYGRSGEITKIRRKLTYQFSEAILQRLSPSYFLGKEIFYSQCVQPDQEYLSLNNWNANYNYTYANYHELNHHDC
# In short: as §1
# [5] = target: ELF4 (Homo sapiens, UniProt Q99607 1-663); settings: protein: recombinant; tags: N-terminal GST; dsDNA, one strand shown
# In short: as §1
# [6] = target: T3, ELK4 (Homo sapiens, UniProt P28324-2 1-405); settings: protein: recombinant; tags: N-terminal GST; dsDNA, one strand shown
# T3 sequence: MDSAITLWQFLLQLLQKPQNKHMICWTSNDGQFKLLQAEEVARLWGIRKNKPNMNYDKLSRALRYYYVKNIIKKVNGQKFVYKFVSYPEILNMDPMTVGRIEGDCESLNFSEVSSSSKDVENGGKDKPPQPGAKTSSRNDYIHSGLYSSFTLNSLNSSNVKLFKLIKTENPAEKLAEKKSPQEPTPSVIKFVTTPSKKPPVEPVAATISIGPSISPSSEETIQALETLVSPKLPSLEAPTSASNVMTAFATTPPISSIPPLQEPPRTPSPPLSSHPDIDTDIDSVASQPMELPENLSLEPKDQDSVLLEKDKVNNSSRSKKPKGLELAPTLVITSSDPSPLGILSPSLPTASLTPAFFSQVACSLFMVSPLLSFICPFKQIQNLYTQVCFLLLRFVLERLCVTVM
# In short: as §1
# [7] = target: T4, ETV2 (Homo sapiens, UniProt O00321 1-342); settings: protein: recombinant; tags: N-terminal GST; dsDNA, one strand shown
# T4 sequence: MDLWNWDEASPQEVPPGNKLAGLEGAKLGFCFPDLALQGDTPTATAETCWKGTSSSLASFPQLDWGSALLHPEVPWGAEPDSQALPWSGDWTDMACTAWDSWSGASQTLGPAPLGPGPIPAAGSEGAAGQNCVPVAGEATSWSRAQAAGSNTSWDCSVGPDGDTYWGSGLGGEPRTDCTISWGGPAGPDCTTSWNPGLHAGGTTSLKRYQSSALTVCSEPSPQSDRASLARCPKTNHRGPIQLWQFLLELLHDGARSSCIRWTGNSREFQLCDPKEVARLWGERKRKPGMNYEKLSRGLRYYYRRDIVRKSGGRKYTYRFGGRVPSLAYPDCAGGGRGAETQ
# In short: as §1
# [8] = target: T5, ELF3 (Homo sapiens, UniProt P78545 1-371); settings: protein: recombinant; tags: N-terminal GST; dsDNA, one strand shown
# T5 sequence: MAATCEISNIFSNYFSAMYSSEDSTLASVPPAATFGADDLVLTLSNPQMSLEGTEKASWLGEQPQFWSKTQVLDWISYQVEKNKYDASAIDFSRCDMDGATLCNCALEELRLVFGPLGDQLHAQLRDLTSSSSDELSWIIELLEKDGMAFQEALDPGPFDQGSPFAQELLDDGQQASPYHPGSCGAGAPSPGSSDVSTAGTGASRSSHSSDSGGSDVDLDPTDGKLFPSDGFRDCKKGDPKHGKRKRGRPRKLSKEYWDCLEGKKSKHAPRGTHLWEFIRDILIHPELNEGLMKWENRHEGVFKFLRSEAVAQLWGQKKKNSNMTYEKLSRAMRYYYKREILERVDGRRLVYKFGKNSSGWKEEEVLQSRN
# In short: as §1
# [9] = target: CRX (Homo sapiens, UniProt O43186 1-299); settings: protein: recombinant; tags: N-terminal GST; dsDNA, one strand shown
# In short: as §1
# [10] = target: ETV1 (Homo sapiens, UniProt P50549 1-477); settings: protein: recombinant; tags: N-terminal GST; dsDNA, one strand shown
# In short: as §1
# ELF4, sequence (Q99607 whole entry): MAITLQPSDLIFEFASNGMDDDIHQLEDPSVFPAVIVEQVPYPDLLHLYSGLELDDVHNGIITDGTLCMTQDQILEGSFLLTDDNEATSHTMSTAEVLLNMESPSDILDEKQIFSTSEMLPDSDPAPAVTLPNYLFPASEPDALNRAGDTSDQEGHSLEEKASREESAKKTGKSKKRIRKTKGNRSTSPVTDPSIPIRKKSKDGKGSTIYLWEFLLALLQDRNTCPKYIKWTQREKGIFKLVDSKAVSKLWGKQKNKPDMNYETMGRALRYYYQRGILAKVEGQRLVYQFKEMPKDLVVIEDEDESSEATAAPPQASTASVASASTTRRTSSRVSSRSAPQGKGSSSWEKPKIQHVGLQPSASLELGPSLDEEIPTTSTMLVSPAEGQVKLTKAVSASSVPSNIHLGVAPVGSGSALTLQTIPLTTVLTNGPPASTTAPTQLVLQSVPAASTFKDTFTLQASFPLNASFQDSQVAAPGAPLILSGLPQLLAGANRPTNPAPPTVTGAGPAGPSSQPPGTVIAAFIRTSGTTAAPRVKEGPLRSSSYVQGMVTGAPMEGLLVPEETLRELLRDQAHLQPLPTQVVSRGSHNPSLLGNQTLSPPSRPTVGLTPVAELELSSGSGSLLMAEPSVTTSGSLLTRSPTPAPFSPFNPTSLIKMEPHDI
# CRX, sequence (O43186 whole entry): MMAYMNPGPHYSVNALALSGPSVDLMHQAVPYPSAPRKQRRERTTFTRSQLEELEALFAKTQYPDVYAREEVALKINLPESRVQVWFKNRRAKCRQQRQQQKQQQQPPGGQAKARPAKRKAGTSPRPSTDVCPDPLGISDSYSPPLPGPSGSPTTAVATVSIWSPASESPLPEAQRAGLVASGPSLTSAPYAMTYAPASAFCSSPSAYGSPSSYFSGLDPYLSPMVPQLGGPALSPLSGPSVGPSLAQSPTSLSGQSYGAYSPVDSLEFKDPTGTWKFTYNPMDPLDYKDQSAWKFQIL
# HSF1, sequence (Q00613 whole entry): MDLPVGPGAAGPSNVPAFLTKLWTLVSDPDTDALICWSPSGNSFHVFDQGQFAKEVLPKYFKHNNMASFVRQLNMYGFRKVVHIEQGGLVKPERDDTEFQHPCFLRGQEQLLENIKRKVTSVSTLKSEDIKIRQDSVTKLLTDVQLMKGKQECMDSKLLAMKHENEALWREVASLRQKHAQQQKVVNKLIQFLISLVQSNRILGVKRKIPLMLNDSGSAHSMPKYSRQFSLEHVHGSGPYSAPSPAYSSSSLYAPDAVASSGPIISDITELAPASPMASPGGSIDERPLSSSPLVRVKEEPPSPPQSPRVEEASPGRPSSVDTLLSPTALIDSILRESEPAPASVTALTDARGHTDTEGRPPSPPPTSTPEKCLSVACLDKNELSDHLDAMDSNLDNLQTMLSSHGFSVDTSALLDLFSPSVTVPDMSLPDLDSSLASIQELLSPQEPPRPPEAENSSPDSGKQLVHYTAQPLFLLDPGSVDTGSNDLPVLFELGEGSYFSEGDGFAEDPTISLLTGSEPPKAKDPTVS
# ETV5, sequence (P41161 whole entry): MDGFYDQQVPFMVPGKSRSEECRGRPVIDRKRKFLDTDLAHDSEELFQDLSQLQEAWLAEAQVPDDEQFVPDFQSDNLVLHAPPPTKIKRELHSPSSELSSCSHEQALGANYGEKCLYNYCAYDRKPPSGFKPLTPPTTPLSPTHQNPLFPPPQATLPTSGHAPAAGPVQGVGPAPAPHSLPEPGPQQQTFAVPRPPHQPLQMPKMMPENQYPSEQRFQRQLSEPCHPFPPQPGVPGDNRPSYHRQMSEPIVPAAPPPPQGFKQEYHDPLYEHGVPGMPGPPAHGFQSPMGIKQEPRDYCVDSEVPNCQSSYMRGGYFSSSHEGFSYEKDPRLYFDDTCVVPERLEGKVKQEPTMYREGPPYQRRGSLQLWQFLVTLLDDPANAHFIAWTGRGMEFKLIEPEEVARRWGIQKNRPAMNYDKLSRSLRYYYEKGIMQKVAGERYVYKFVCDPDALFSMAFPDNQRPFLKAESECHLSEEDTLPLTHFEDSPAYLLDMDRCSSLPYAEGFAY
# ETV1, sequence (P50549 whole entry): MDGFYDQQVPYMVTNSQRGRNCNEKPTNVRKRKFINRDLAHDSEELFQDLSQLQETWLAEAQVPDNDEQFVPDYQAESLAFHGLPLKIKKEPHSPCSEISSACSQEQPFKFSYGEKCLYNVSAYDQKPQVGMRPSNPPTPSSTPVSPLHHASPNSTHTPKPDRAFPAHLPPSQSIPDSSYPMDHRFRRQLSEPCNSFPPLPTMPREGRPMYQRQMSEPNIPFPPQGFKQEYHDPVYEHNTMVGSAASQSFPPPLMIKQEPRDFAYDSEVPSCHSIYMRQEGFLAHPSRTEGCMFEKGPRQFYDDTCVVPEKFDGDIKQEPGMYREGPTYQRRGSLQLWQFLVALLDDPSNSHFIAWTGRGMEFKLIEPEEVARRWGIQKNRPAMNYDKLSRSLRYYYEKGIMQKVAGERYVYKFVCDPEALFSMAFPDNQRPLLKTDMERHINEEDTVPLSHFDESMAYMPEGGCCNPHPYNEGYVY
sequence,measurement,setting,value
TTCTGT,binding signal,[1],"1.27 fold enrichment (6-mer frequency, TF over GST control)"
same,binding signal,[2],"1.26 fold enrichment (6-mer frequency, TF over GST control)"
same,binding signal,[3],"1.6 fold enrichment (6-mer frequency, TF over GST control)"
same,binding signal,[4],"1.41 fold enrichment (6-mer frequency, TF over GST control)"
same,binding signal,[5],"1.3 fold enrichment (6-mer frequency, TF over GST control)"
same,binding signal,[6],"1.5 fold enrichment (6-mer frequency, TF over GST control)"
same,binding signal,[7],"1.35 fold enrichment (6-mer frequency, TF over GST control)"
same,binding signal,[8],"1.24 fold enrichment (6-mer frequency, TF over GST control)"
same,binding signal,[9],"1.31 fold enrichment (6-mer frequency, TF over GST control)"
same,binding signal,[10],"1.32 fold enrichment (6-mer frequency, TF over GST control)"
